Each structure is given as a SMILES string. The source made the active and inactive calls. A call without a number means that no potency is given here. Calls come from the whole dose curve; as a rule, active = well fitted curve in the direction sought with a large enough effect; inconclusive = small, poorly fitted or top-dose-only effect, or another doubt; inactive = no such curve, though single readings can be large or run the other way.

This test can be described thus: qHTS for ATAD5 Agonist screened against the NCATS CANVASS Library (AID 1347367).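 Note: luciferase reporter driven by ATAD5 which rises upon DNA damage.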 Particulars: HEK293T ATAD5-luciferase reporter, luminescence, 16 h; series mostly up to 46.1 µM. The text has this:
Natural products and their derivatives continue to be wellsprings of nascent therapeutic potential. However, many laboratories have limited resources for biological evaluation, leaving their previously isolated or synthesized compounds largely or completely untested. To address this issue, the Canvass library of natural products was assembled (https://tripod.nih.gov/canvass), in collaboration with academic and industry researchers, for quantitative high-throughput screening (qHTS) across a diverse set of cell-based and biochemical assays. The pure (>85% purity by liquid chromatography/mass spectrometry [LC/MS]) Canvass library of 346 natural products were submitted by 45 academic laboratories and companies around the world. We collected pure natural products to circumvent deconvolution and structure elucidation due to time and resource limitations. The library was formatted into 1536-well plates and evaluated in 50 qHTS (in an 11-pnt concentration series) bioassays with broad scope of disease-relevant mechanisms. The resulting data set from 50 different assays was then systematically analyzed to identify overall trends and specific natural products with interesting biological activities. Reported herein are the results of each individual qHTS and their corresponding assay protocol. Human ATAD5 is a biomarker for identifying gentoxic compounds because ATAD5 protein levels increase post-transcriptionally in response to DNA damage. A cell-based assay is used to detect DNA damage inducers and genotoxic compounds as well. The assay is based upon a luciferase reporter gene under control of ATAD5 that has been stably integrated into HEK 293T cells. Luminescence intensity is proportional to ATAD5 expression. National Center for Advancing Translational Sciences (NCATS), Rockville, MD National Institute of Health (NIH), Bethesda, Maryland
ATAD5 Agonist assay protocol: 1. In a 1536 well, tissue culture treated white solid bottom plates (Greiner Bio-One North America), 5 uL of HEK293T-ATAD5 cell solution (2000 cells / well) was dispensed using the Multidrop Combi dispenser (Thermo Fisher Scientific). 2. The assay plates were incubated for 5hr at 37C, 5% CO2 to allow the cells to acclimate and attach. 3. Controls and compounds were pin transferred (~23 nL volume) to the assay plates via Wako Pin-tool (Wako Automation, Richmond VA) equipped with a 1536 pin head. The compounds were transferred to columns 5-48 resulting in a final concentration ranging from 0.6nM to 92uM. Methyl methanesulfonate (MMS) was used as a control in various concentrations (columns 1: dose response, column2: 0.7mM, and column3: 0.6mM). DMSO (0.46% final concentration was used as a negative control. 4. The assay plates were further incubated in the dark at 37C, 5% CO2 for 16hr. 5. To measure cell viability, 1uL of CellTiter-Fluor (Promega) reagent was then added to the assay plates (column 1-48, rows 1-32). The assay plates were incubated in the dark for 1hr at 37C, 5% CO2. 6. A first readout of fluorescence signal was acquired via the ViewLux (PerkinElmer) plate reader using filter sets for AFC (380-400nmEx/505Em) and 1 second exposure setting. 7. To measure ATAD5 activation, 4uL of Amplite (AAT Bioquest) reagent was then added to the assay plates (column 1-48, rows 1-32). The assay plates were further incubated in the dark at room temperature for 30min. 8. A second readout of luminescence signal was acquired via the ViewLux plate reader using a clear emission filter, 10 second exposure setting. Fox JT1, et al. High-throughput genotoxicity assay identifies antioxidants as inducers of DNA damage response and cell death. Proc Natl Acad Sci U S A. 2012 Apr 3;109(14):5423-8.
In general terms: In qHTS, concentration-response curves come from the screen itself.
`CC(C)=CCC[C@]1(C)[C@H]2CC(=O)[C@@]3(CO3)[C@@H]1C2`: the Potency result was “inactive”.
Still for that read-out and setting: with `COC(=O)[C@@]1(C)CCC[C@]2(C)c3cc(OC)ccc3CC[C@@H]12` the entry was “inactive”; with `O=C1CC(c2ccc(O)cc2)Oc2ccccc21` (stereo not given), “inactive”; with `[C-]#[N+][C@@]12C(=O)[C@@H]3[C@@H](O[C@@]4(C(=O)N(C)c5cccc1c54)C3(C)C)C(=O)[C@@]2(C)C=C`, “inactive”.
On the same count and under the same terms, with `C=C1C[C@]23C=CC(=O)[C@@](C)(CCCC(C)C(=O)N[C@@H](CO)C(=O)O)[C@@H]2C[C@@H]1CC3` (stereo not given in full) the entry was “inactive”; with `C=C[C@]1(C)CC[C@@H]([C@H](C)C(=O)CC=C(C)C)O1`, “inactive”; with `CO[C@H]1[C@@H](OC(=O)/C(C)=C\[C@@H]2O[C@@H]2[C@H]2O[C@H]2C)[C@H](O)[C@H](OCC23C[C@@H]4[C@H](C)CC[C@H]4C4(C=O)CC2C=C(C(C)C)C34C(=O)O)O[C@@H]1C` (stereo not given in full), “inactive”.
For the compound `COc1c(O)cc2c(c1O)C(=O)c1c(coc1C)C2=O`, the Potency result was “inactive”.
On the same count and under the same terms, with `C[C@@]12CCC[C@@](C)(C(=O)O)[C@H]1CC[C@@]13C[C@@H](CC[C@H]12)[C@](C)(O)C3` the entry was “inactive”; with `O=Cc1ccc2n1C[C@]1(OC2)O[C@H](CO)[C@@H](O)[C@@H]1O`, “inactive”; with `CN1CCc2cc3c(c4c2C1(C)C(=O)c1cc(O)ccc1-4)OCO3` (stereo not given), “inactive”.
For the compound `COc1cc(O)c(C(=O)[C@@H]2[C@H](CC=C(C)C)C(C)=CC[C@H]2c2ccccc2)c(O)c1`, the Potency entry is “inactive”.
Take `C/C=C/C(=O)C1(O)CC2CC(C(=O)O)CC(C)C2C1C1=C2C(=O)NC(=O)C2=C(CCCCC)C(C)O1` (stereo not given): the Potency result was “inactive”.
Same read-out and setting: next, `CC(=O)N[C@H](C)c1nc(/C=C/C=C/C(=O)CC2CC(=O)CC[C@]2(C)O)cs1` (stereo not given in full): “inactive”.
On the same count and under the same terms, with `CO/C=C/C(=O)c1cc2cnc3c(N)cc(=NC(=O)C(C)C)c([nH]1)c23` the entry was “inactive”; with `C/C(=C\[C@H](C)C(=O)CCCC1CC(=O)NC(=O)C1)[C@@H]1OC(=O)/C=C/CC/C=C/[C@H](O)[C@@H](O)[C@@H]1C`, “inactive”; with `C[C@@]1(CCC(=O)Nc2c(O)ccc(C(=O)O)c2O)C(=O)C=C[C@]23C[C@H]4C[C@H](O[C@@]4(C)C2)C31` (stereo not given in full), “inactive”.
Still for that read-out and setting: next, `CC[C@H](O)CCCCC[C@@H]1NC(=O)[C@H]2CCCCN2C(=O)[C@H]([C@H](C)CC)NC(=O)[C@H](Cc2cn(OC)c3ccccc23)NC1=O`: “inactive”; `C/C=C(/C)c1c(Cl)c(OC)c(C)c2c1Oc1c(Cl)c(O)c(Cl)c(C)c1C(=O)O2`: “inactive”.
Regarding `C/C(=C\[C@@H](C)CC/C=C/CC/C=C/C(=O)O)[C@@H](O)[C@H](C)C(=O)CCCC1CC(=O)NC(=O)C1`, the Potency entry was “inactive”.
Same read-out and setting: next, `Oc1ccc(C2Oc3cc(O)c4c(c3[C@@H]2c2cc(O)cc(O)c2)[C@H]2C(c3ccc(O)cc3)c3c(O)cc5c(c3[C@H]2C4c2ccc(O)cc2)[C@H](c2cc(O)cc(O)c2)C(c2ccc(O)cc2)O5)cc1` (stereo not given in full): “inactive”; `CN1CC[C@@]23c4ccccc4N[C@@H]1[C@@]21CCN(C)[C@@H]3Nc2ccccc21`: “inactive”.
Same read-out and setting: next, `C[C@@]12CCC[C@@](C)(C(=O)OP(=O)(O)OC[C@H]3O[C@@H](n4cnc5c(N)ncnc54)[C@H](O)[C@@H]3O)[C@H]1C[C@@H](O)[C@@]13C[C@@H](CC[C@@H]21)[C@](C)(O)C3`: “inactive”; `COc1cc(C2C3=C(Cc4cc5c(cc42)OCO5)C(=O)OC3)cc(OC)c1OC` (stereo not given): “inactive”.
In the case of `COc1cc2c(cc1OC)[C@@H](c1ccc3c(c1)OCO3)C(C)[C@@H](C)C2=O` (stereo not given in full), the Potency result was “inactive”.
Turning to `CC(CCC[C@]1(C)C(=O)C=C[C@@]23C[C@]4(C)O[C@@H](C[C@@H]4[C@H]2O)C31)C(=O)O` (stereo not given in full), the Potency result is “inactive”.
Regarding `COc1ccc([C@@H]2CC(=O)c3c(cc(O)c(C/C=C(\C)CCC=C(C)C)c3O)O2)cc1`, the activation is -1.01% [at 9.19 µM] (inactive).
In the case of `O=C1CC(c2ccc(O)cc2)Oc2cc(O)ccc21` (stereo not given), the Potency result was “inactive”.
`O=C1CC2OCC=C3CN4C5CC3C2[C@@H]2N1c1ccccc1[C@]52C[C@@H]4C1=C[C@H]2C3CC4N(CC[C@@]45c4ccccc4N(C1=O)[C@@H]25)C/C3=C/CO` (stereo not given in full): the Potency result is “inactive”.
On the same count and under the same terms, next, `O[C@H]1C=C2[C@H]3CN(Cc4cc5c(cc43)OCO5)[C@H]2C[C@@H]1O`: “inactive”.
Still for that read-out and setting: with `C[C@@H]1CC[C@]2(C(=O)O)CC[C@]3(C)C(=C2[C@H]1C)CC[C@@H]1[C@@]2(C)CC[C@H](O)C(C)(C)[C@@H]2CC[C@]13C` the entry was “inactive”; with `COc1cc2c(cc1OC)[C@@H](c1ccc3c(c1)OCO3)C(C)C(C)C2=O` (stereo not given in full), “inactive”; with `C=CC(CCCCC)C1C(=O)NC(=O)C1C(=O)C1C(/C=C/C)C=CC2CC(C(=O)O)CC(C)C21` (stereo not given), “inactive”.
Still for that read-out and setting: next, `CC1=C[C@H]2[C@H]3C(=O)C(c4ccc(O)cc4)=C[C@@]3(c3ccc(O)cc3)[C@@H]1C(=O)[C@]2(C)O`: “inactive”.
As for `C[C@H](c1cnc(N)[nH]1)c1ccc(O)c2[nH]cc(-c3cnc(-c4c[nH]c5ccccc45)c(=O)[nH]3)c12`, the Potency entry was “inactive”.
On the same count and under the same terms, next, `COc1cc2ccc(=O)oc2c(O)c1O[C@@H]1O[C@H](CO)[C@@H](O)[C@H](O)[C@H]1O`: “inactive”; `C=C[C@]1(C)CC[C@@H]([C@H](C)C(=O)/C=C/C(C)(C)O)O1`: “inactive”.
On the same count and under the same terms, with `C/C=C1/CN2C3CC1C1C=CC(=O)N4c5ccccc5[C@@]3(C[C@@H]2C2=C[C@H]3C5CC6N(CC[C@@]67c6ccccc6N(C2=O)[C@@H]37)C/C5=C/C)[C@H]14` (stereo not given in full) the entry was “inactive”; with `COc1c(O)cc(O)c2c(=O)cc(-c3ccccc3)oc12`, “inactive”.
The same measure, in the same setting: with `O=C1c2c(O)cc(O)cc2OC(c2ccc(O)cc2)C1O` (stereo not given) the entry was “inactive”.

The record behind these values is PubChem BioAssay (NCATS).
